Source: PubChem BioAssay
PINK1 modulator – changes PINK1 expression. PINK1 immunofluorescence, high-content cytometry, 24 h. Potency, µM (series often up to 76.6 µM), hits mostly activators. actives 0.2% (n = 410,000). AID 624263; active = well fitted activation curve with a large enough effect; inconclusive = small, poorly fitted or top-dose-only effect; cell line not stated here; also: nearly all actives have a fitted effect of over 65% in size
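PINK1 protein level read as immunofluorescence by microplate cytometer in a fixed, stained stable cell line after 24 h exposure to five compound concentrations, with CCCP as control.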
KB-V1 MDR tox – kills drug-selected multidrug resistant KB-V1 cells. actives 3.4% (n = 400,000). AID 1347076. Potency, µM (doses to about 46.1 µM), most hits filed as cytotoxic. KB-V1 MDR cells viability, CellTiter-Glo, 72 h; also: nearly all actives have a fitted effect of over 60% in size
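qHTS viability screen in drug-selected KB-V1 MDR cells: 72 h compound treatment at 37 degrees C, ATP luminescence end point.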
SW480 rerep – inducers of DNA re-replication in SW480 colon cancer cells; SW480 DNA re-replication, Hoechst DNA content imaging, 48 h; Potency, µM (highest dose often 46.1 µM), hits mostly activators; actives 1.8% (n = 340,000); AID 624297; also: nearly all actives have a fitted effect of over 55% in size
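Compounds, transferred as 23 nL by pin tool, were incubated with cells for 48 hr; DNA content per nucleus was then quantified by Hoechst staining and fluorescence plate imaging.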
MCF10A rerep – DNA re-replication induction in MCF 10a cells; Potency, µM (doses to about 46.1 µM), actives largely listed as activators; MCF 10A DNA re-replication, Hoechst nuclear intensity, 48 h; AID 624296; actives 2.9% (n = 350,000); also: nearly all actives have a fitted effect of over 50% in size
PTAP TSG101 blk – blocks PTAP/TSG101 interaction to inhibit HIV-1 budding. Potency, µM (series often up to 115 µM), usual class: inhibitors. 340,000 tested, under 10 active. Fluorescence polarization, FITC-PTAP peptide / Tsg101 binding. Q99816. AID 493005; active = well fitted inhibition curve with a large enough effect in the main read-out, with a control signal flat, not every such curve was filed as active; inconclusive = small, poorly fitted or top-dose-only effect, or effect the other way, or a change in a side signal; inactive = no such curve, though single readings can be large or run the other way
Target sequence (Q99816 whole entry, looked up): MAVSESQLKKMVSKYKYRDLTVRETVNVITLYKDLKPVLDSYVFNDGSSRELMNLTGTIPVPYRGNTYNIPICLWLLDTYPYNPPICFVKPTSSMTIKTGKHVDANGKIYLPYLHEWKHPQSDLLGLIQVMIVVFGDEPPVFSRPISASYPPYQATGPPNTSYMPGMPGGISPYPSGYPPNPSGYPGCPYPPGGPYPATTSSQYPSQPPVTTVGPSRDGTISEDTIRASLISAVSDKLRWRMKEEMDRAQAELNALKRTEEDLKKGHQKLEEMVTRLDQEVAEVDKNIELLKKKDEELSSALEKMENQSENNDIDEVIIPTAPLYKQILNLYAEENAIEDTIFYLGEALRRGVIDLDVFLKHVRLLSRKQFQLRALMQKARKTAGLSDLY
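Compounds were pin-transferred onto Tsg101 binding domain (10 uM final) in HEPES pH 7.5 buffer, then FITC-PTAP peptide was added at 50 nM final. After 20 min at RT, polarization reported peptide displacement across a qHTS concentration series.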
KB-3-1 tox – KB-3-1 parental cell cytotoxicity; KB-3-1 viability, CellTiter-Glo ATP luminescence, 72 h; Potency, µM (top dose mostly 46.1 µM), actives largely listed as cytotoxic; actives 1.4% (n = 400,000); also: nearly all actives have a fitted effect of over 60% in size
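Viability of parental KB-3-1 cells, measured by CellTiter-Glo luminescence, followed a 72 h incubation at 37 °C with pinned compounds in phenol-red-free DMEM containing 10% FBS.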
Numbers stand for hits; 0 = inactive; ? = inconclusive; - = no result given; [ ] = remark or other dose. Compounds with a hit are over-represented: about 6.8% of the library has one in this group of screens. Unless noted, calls follow the shape of the dose curve; as a rule, active = well fitted curve in the direction sought with a large enough effect; inconclusive = small, poorly fitted or top-dose-only effect, or another doubt; inactive = no such curve, though single readings can be large; an effect the other way counts as inactive or inconclusive.

SMILES	PINK1 modulator	KB-V1 MDR tox	SW480 rerep	MCF10A rerep	PTAP TSG101 blk	KB-3-1 tox
CC(=O)Nc1ccc(SCC(=O)NNC(=O)CN(C)S(=O)(=O)c2ccc(C)cc2)cc1	0	0	5.17µM	0	0	0
CCOc1ccc(/C=C/C(=O)Nc2sc3c(c2C(=O)OC)CCC3)cc1	0	0	-	-	-	0
Cn1c(=O)[nH]c(=O)c2c1nc(CN1CCN(c3cccc(Cl)c3)CC1)n2CCc1ccccc1	0	?	0	0	-	0
CCOC(=O)C1(CC2CC2)CCN(Cc2cnc(-c3ccc(OC)cc3)nc2)CC1	0	?	0	13µM	0	?
CCOc1cc(/C=N/NC(=O)c2nn(C)cc2Br)ccc1OCc1ccccc1	0	16µM	0	0	0	0
CCOc1ccc(NC(=O)c2ccc3c(SCC(=O)O)c4c(nc3c2)CCC4)cc1	0	0	-	-	-	0
O=c1oc2ccc(Br)cc2cc1S(=O)(=O)c1ccc(F)cc1	0	?	0	5.17µM	0	29.1µM
COc1ccc(CNCC(O)(c2ccc(Cl)cc2)c2ccc(Cl)cc2)cc1OC	0	7.3µM	?	?	0	0
O=C(NCCCN1CCOCC1)c1ccc(Sc2ccc(F)cc2)c([N+](=O)[O-])c1	0	23µM	0	0	0	0
O=C(Nc1nc2ccccc2[nH]1)c1cccc(F)c1	0	0	21µM	?	0	0
COC(=O)C1CCCCN1Cc1ccc2c(c1)CN(Cc1cnn(-c3ccccc3)c1)CCO2 (stereo not drawn)	0	-	-	-	-	-
O=C(NC(c1cccnc1)C(F)(F)F)c1cnn(-c2nccc(-c3cccs3)n2)c1C1CC1 (stereo not drawn)	0	-	-	-	-	-
OC(c1ccccc1)C1CN(Cc2ccccc2)CCC1(O)c1ccccc1 (stereo not drawn)	0	23µM	0	0	0	0
Cn1cc([N+](=O)[O-])c(C(=O)NCc2cc3cc(Cl)ccc3[nH]2)n1	0	0	0	0	0	9.2µM
CCOC(=O)Cc1csc(NC(=O)/C=C/c2ccc(Br)o2)n1	0	15µM	0	?	0	0
Brc1ccc(-c2noc(COc3ccc4c(c3)CCC4)n2)o1	0	0	0	0	0	0
COc1cc(C(=O)N/N=C/C2CC=CCC2)cc(OC)c1OC (stereo not drawn)	?	0	?	3.66µM	0	0
CC(C)(C)CN1CCN(Cc2c[nH]c3ccccc23)CC1CCO (stereo not drawn)	0	0	0	6.51µM	0	0
CS(=O)(=O)N(Cc1ccc(Cl)cc1)c1ccc(C(=O)Nc2cccnc2)cc1	0	20.6µM	0	0	0	?
COc1cc(C2C(C#N)=C(N)N(Nc3ccccc3)C3=C2C(=O)CC(C)(C)C3)ccc1OCc1ccccc1 (stereo not drawn)	0	0	25.9µM	?	0	?
CN1CCN(c2nc(-c3cccs3)cc(C(F)(F)F)n2)CC1	0	16µM	0	?	0	0
Cc1ccc(S(=O)(=O)N2CCCCC2CCNC(=O)C(=O)NCc2ccco2)cc1 (stereo not drawn)	0	?	?	9.2µM	0	?
COc1c(C)cc(S(=O)(=O)N2CCCC2)c(C)c1C	0	23.1µM	0	0	0	0
CS(=O)(=O)N(CC(=O)Nc1ccc2c(c1)OCO2)c1ccc(Cl)cc1	0	23µM	0	0	0	0
c1cc(CNc2ccc3c(c2)OCO3)ccn1	0	0	0	0	0	0
SMILES	PINK1 modulator	KB-V1 MDR tox	SW480 rerep	MCF10A rerep	PTAP TSG101 blk	KB-3-1 tox
COc1ccc(NS(=O)(=O)c2cc(NC(=O)c3ccncc3)ccc2N2CCOCC2)cc1	0	?	0	0	0	0
O=C(NCc1ccncc1)C(=O)NCC(c1ccco1)N1CCN(c2ccc(F)cc2)CC1 (stereo not drawn)	0	2.6µM	0	0	0	?
COc1ccc(C(=O)C(C)Oc2cccc(NC(=O)c3cccc([N+](=O)[O-])c3)c2)cc1 (stereo not drawn)	0	2.3µM	0	0	0	0
CCOc1ccc(-n2c(-c3ccc(OC)cc3)c[n+]3c2CCCCC3)cc1	16µM	0	?	0	0	2.1µM
COc1ccc(CCNC(=O)c2cc(=O)c3cc(C)c(C)cc3o2)cc1OC	0	?	-	-	-	?
COc1ccccc1CCNC(=O)C(=O)NCC(c1ccc2c(c1)OCO2)N1CCOCC1 (stereo not drawn)	0	-	-	-	-	-
Cc1cc(N/N=C/c2ccncc2)nc2ccccc12	0	6.51µM	0	0	0	?
Cc1cccc(N(C)c2nc3ccccc3c3nnc(C)n23)c1	0	0	-	-	-	0
COc1ccc(C)cc1NS(=O)(=O)c1ccc2[nH]c(=O)c(=O)[nH]c2c1	0	0	-	-	-	0
CCn1nnc2cc(C(=O)Nc3cccc(Cl)c3)ccc21	0	0	-	-	-	0
CCOC(=O)c1cnc(-n2cc(C)cn2)nc1NCc1ccc2c(c1)OCO2	0	4.1µM	0	0	0	0
O=c1c2cccc3c2c(nn1CN1CCOCC1)-c1ccccc1-3	0	1.6µM	0	?	0	4.1µM
CC1CCc2cccc3c2N1c1cc(C#N)c(C#N)cc1O3 (stereo not drawn)	0	?	0	?	?	7.31µM
Cc1ccc(C)c(CN2CCC3(CCC(CNC(=O)c4ccnn4C)O3)CC2)c1 (stereo not drawn)	0	-	-	-	-	-
COc1ccc(NC(=O)c2cc3c(C)nn(-c4ccccc4)c3s2)c(OC)c1	0	0	-	-	-	0
Cc1[nH][nH]c(=O)c1C(c1c(C)[nH][nH]c1=O)c1cn(Cc2ccccc2Cl)c2ccccc12	0	18.4µM	16.4µM	6.51µM	0	7.31µM
Cc1ccc(C)c(-n2c(=O)c(C#N)cc3c(=O)n4ccccc4nc32)c1	0	?	0	?	0	0
CCOc1ccc(S(=O)(=O)N2CCN=C2c2ccccc2)cc1	?	12µM	7.3µM	21µM	0	?
Cc1ccc(C)c(-n2c(-c3ccc(Br)cc3)csc2=NC(=O)c2ccccc2F)c1	0	?	0	0	0	11.6µM
Cc1cc2c(c(-c3nc4ccccc4s3)c1)OC(CNC(=O)c1occc1C)C2 (stereo not drawn)	0	-	-	-	-	-
Cn1c(CN2CCN(c3cccc(Cl)c3)CC2)nc2ccccc21	0	?	20.6µM	?	0	0
CC(=O)c1ccc(NC(=O)CC(c2cccs2)N2Cc3ccccc3C2=O)cc1 (stereo not drawn)	0	0	-	-	-	0
CCCCCCCCC[n+]1cccc2c3ccccc3ccc21	?	?	?	?	0	?
Cc1ccc(CCNC(=O)c2ccc3c(c2)N(Cc2ccccc2F)C(=O)c2ccccc2S3=O)cc1 (stereo not drawn)	0	0	-	-	-	0
COc1cccc(CNC(=O)C2CCC(CNc3nc(=S)[nH]c4ccccc34)CC2)c1 (stereo not drawn)	0	0	0	?	0	0
COc1ccc(C(=O)Nc2ccc3c(c2)N(C2CCCC2)C(=O)c2ccccc2S3)cc1OC	0	0	-	-	-	0
